G9a inh: blocks human histone lysine methyltransferase G9a; Q96KQ7; Potency, µM (highest dose often 102 µM), inactives show top-dose activity, negative = inhibition, most hits filed as inhibitors; G9a H3K9 monomethylation, AlphaScreen, 2 h; 350,000 tested, 8.8% active; also: potency is read from the fitted curve at half-maximal effect; % is scaled to controls: 0 for no effect and ±100 for the full control effect; nearly all actives have a fitted effect of over 75% in size
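AlphaScreen read-out: biotin-H3K9 peptide (500 nM) methylation by 20 nM enzyme with 20 uM SAM, 2 h at room temperature after 15 min compound preincubation; anti-monomethyl H3K9 antibody plus donor/acceptor beads, 10 min dark.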
Six1-Eya2 blk: blocks human Six1 binding to Eya2 | 360,000 tested, 0.56% active | AlphaScreen GST-Six1/His-Eya2 binding, biochemical; hits give low values | activity change, % (no concentration beside the values); in the data active = activity change below about -65%; inconclusive = mostly about -30% to -63%; also: % is scaled to controls: 0 for no effect and ±100 for the full control effect
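Homogeneous AlphaScreen proximity assay pairing GST-Six1 with His-tagged Eya2 (added as 5X mix: 250 nM and 500 nM) in 50 mM Tris pH 8.0, 300 mM NaCl, 1 mM TCEP. Glutathione donor and nickel acceptor beads; 1 h, 37 °C, dark.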
HP1b binding inh: inhibitors of HP1-beta chromodomain binding to methylated histone tails; P83916; AlphaScreen HP1-beta / biotin-H3K9me3 peptide binding; Potency, µM (series often up to 114 µM), without a hit: at the top dose activity change, negative = inhibition, usual class: inhibitors; 390,000 tested, 0.56% active; AID 540317; also: potency is read from the fitted curve at half-maximal effect; nearly all actives have a fitted effect of over 70% in size
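HP1-beta protein (50 nM final) preincubated 30 min at room temperature with biotinylated H3(1-18)K9me3 peptide (50 nM) in PBS pH 7.4, 0.01% Tween-20, then compound added for 30 min. AlphaScreen streptavidin donor/nickel chelate acceptor beads (10 ug/mL final), 30 min dark, luminescence read.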
BAZ2B block: inhibitors of human BAZ2B bromodomain. Q9UIF8. AlphaScreen BAZ2B-H3K14Ac peptide displacement. Potency, µM (titrated, usually from 114 µM), for the others: top-dose activity change, negative = inhibition, usual class: inhibitors. 360,000 tested, 4.4% active; also: potency is read from the fitted curve at half-maximal effect; % is scaled to controls: 0 for no effect and ±100 for the full control effect; nearly all actives have a fitted effect of over 60% in size
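AlphaScreen displacement: compounds (up to 110uM) incubated 30 min at room temperature with a preformed 50 nM BAZ2B/50 nM biotinylated H3K14Ac peptide complex in PBS pH 7.4 with Tween-20. Donor and acceptor beads at 10 ug/mL final added, 20 min light-protected before reading.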
JMJD2A Tudor: blocks the human JMJD2A Tudor domain; AlphaScreen JMJD2A-Tudor / H3K4me3 peptide binding; O75164; Potency, µM (titrated, usually from 114 µM), inactives show at the top dose activity change, negative = inhibition, usual class: inhibitors; 390,000 tested, 4.4% active; also: potency is read from the fitted curve at half-maximal effect; % is scaled to controls: 0 for no effect and ±100 for the full control effect; nearly all actives have a fitted effect of over 50% in size
CtBP-E1A blk: inhibitors of CtBP/E1A interaction. 340,000 tested, 0.49% active. activity change, % (test concentration not listed). AlphaScreen GST-E1A/His-CtBP binding, 1536-well; hits give low values; in the data active = activity change below about -65%; inconclusive = mostly about -30% to -63%; also: % is scaled to controls: 0 for no effect and ±100 for the full control effect
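In 5 uL wells, 23 nL compound meets equimolar GST-E1A and His-CtBP (5X stock 125 nM each) for 2 h, 37 °C. Beads (5X, 50 ug/mL) then 1 h, 37 °C, dark.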
Starred values were filed as active, the others as inactive; ? = inconclusive; . = no result given; [ ] = remark or other dose. Most compounds without a hit are left out; they make up all but 10% or so of the library. Unless noted, calls follow the shape of the dose curve; as a rule, active = well fitted inhibition curve with a large enough effect; inconclusive = small, poorly fitted or top-dose-only effect; inactive = no such curve, though single readings can be large or run the other way.

SMILES | G9a inh | Six1-Eya2 blk | HP1b binding inh | BAZ2B block | JMJD2A Tudor | CtBP-E1A blk
COc1ccc(CCNC(=O)c2ccc(-c3cccc([N+](=O)[O-])c3)o2)cc1OC | ? | ? | 4% | ? | ? | -14
Cc1cc(S(=O)(=O)Nc2cccc(Cl)c2)c(C)s1 | 2% | -10 | 45% | . | -1% | -2
COC(=O)c1cccc(CN2C(=O)SC(Nc3ccccc3)C2=O)c1 (stereo not given) | 79µM* | 8 | 34% | -9% | 1% | 1
CC(C)(C)C(=O)NC(=S)Nc1ccc(S(=O)(=O)Nc2nccs2)cc1 | 50µM* | 4 | 18% | -31% | -27% | -22
CCOC(=O)N1CCC(NCCNC(=O)c2cccs2)CC1 | ? | 2 | ? | 79µM* | 1.8µM* | 6
CCOC(=O)C(Sc1cc(C)nc(N)n1)C(C)=O (stereo not given) | 18µM* | 15 | 3% | -1% | 56µM* | 25
O=C(c1cc(COc2ccc(F)cc2Cl)on1)N1CCCCCC1 | 90% | 9 | 41% | 35% | 16% | .
Cc1ccc(OCCSc2nc3ccccc3n2CC(=O)N2CCOCC2)cc1C | ? | . | 51% | -17% | -9% | .
COC(=O)C1=C(C)NC(=O)NC1c1ccc(-c2ccccc2Cl)o1 (stereo not given) | ? | 2 | -10% | 11% | -23%[11.4 µM] | .
COc1ccc(-n2c(Cc3cccn3C)nnc2SCC(=O)Nc2ccccc2OC)cc1 | 45µM* | -12 | 18% | ? | -34% | -5
COc1ccc(Cc2c(N)nc(N)nc2N)cc1 | 15% | 0 | 22% | -29% | 6% | 20
O=C(c1ccco1)N1CCN(c2nc3c(F)cc(F)cc3s2)CC1 | 11%[59 µM] | . | 21% | -11% | -21% | .
CCCNC(=O)CN1CCN(c2ncc(NC(=O)c3ccc(Cl)cc3)cc2C(=O)O)CC1 | ? | . | -23% | 50µM* | 71µM* | .
CC1(C)CC(=O)C(C(C2=C(O)CC(C)(C)CC2=O)c2cccc(O)c2)C(=O)C1 (stereo not given) | ? | 0 | 44% | 3% | -12% | -2
CCNc1ncc2nc(-c3ccc(F)cc3)c(=O)n(-c3ccc(OC)cc3)c2n1 | 0%[0.501 µM] | . | . | . | . | .
Cc1ccc(C2C(C#N)=C(N)Oc3n[nH]c(-c4cccnc4)c32)o1 (stereo not given) | 79µM* | -5 | 31% | ? | -8% | 4
O=C(Nc1nc2ccccc2[nH]1)c1ccc(S(=O)(=O)N2CCOCC2)cc1 | 46% | -1 | 10%[57 µM] | -21% | -14% | .
CCC(C)c1ccc(NC(=S)Nc2ccc(OC)c(OC)c2)cc1 (stereo not given) | ? | -15 | ? | -35% | -35% | -12
COc1ccc(CCN2C(=O)CC(C(N)=O)SC2=Nc2ccccc2)cc1 (stereo not given) | ? | -9 | 13% | ? | 79µM* | -2
COc1cccc(Nc2c(Nc3cccc(OC)c3)c(=O)c2=O)c1 | -82% | 2 | 6% | ? | -33% | -8
O=c1ccc2cc3c4c(c2o1)CCCN4CCC3 | ? | -6 | 73% | 15% | -8% | 0
CCn1c(=S)[nH]c2sc3c(c2c1=O)CCCC3 | . | -3 | 5% | -2% | -16% | .
Cc1ccc(-c2nc(CS(=O)CC(=O)N3CCN(c4ccccc4)CC3)c(C)o2)cc1 (stereo not given) | ? | -5 | 15% | ? | -21% | -5
CCOC(=O)c1c(C)oc2c1c(C=NCCC(=O)O)c(O)c1ccccc12 | 50µM* | -6 | 24% | ? | -24% | -18
CC1(C)C(=O)Nc2ccccc2N1C(=O)COC(=O)c1ccc(NC(N)=O)cc1 | 35µM* | -6 | 9% | -10% | -20% | -5
SMILES | G9a inh | Six1-Eya2 blk | HP1b binding inh | BAZ2B block | JMJD2A Tudor | CtBP-E1A blk
COc1ccc(S(=O)(=O)NCC(c2cccnc2)N2CCN(c3ccccc3)CC2)cc1C (stereo not given) | 50µM* | -6 | -13% | ? | ? | -3
O=C(NCC(c1ccco1)S(=O)(=O)c1cccs1)c1ccc(F)c(F)c1 (stereo not given) | 8%[59 µM] | . | 26% | 0% | -2% | .
COc1ccc(-c2csc(Nc3ccccn3)n2)cc1OC | 50µM* | -1 | -25% | 45µM* | ? | -4
O=C(CCS(=O)(=O)c1cc2c3c(c1)CCN3C(=O)CC2)Nc1cccc(Br)c1 | ? | . | 17% | 2% | 79µM* | .
N#CCSc1nnc(-c2ccc(S(=O)(=O)N3CCOCC3)cc2)n1CC1CCCO1 (stereo not given) | -31% | 1 | 18% | 4% | 89µM* | -9
COc1ccc(NC(=O)C(C)n2nc(C)c3c(C)n(-c4ccccc4)nc3c2=O)cc1Cl (stereo not given) | ? | . | 24% | -14% | -1% | .
COc1cccc(-n2c(-c3ccccc3)c[nH]c2=S)c1 | 1.4µM* | -11 | ? | ? | ? | -12
O=C(O)CN(CC(=O)O)CC(=O)O | . | -73* | 46% | . | 32µM* | -96*
Cc1c(C(=O)N2CCCCCC2)c(S(=O)(=O)Nc2cccc(C#N)c2)c(C)n1C | 3%[59 µM] | . | 26% | -15% | -12% | .
CCOc1ccc(CN(CCc2ccc3c(c2)OCO3)Cc2cc(OC)cc(OC)c2)cc1 | 1.4µM* | . | ? | ? | 4µM* | .
CCCCOC(=O)CSC1=C(C#N)C(c2ccccc2OC)C(C#N)C(=O)N1 (stereo not given) | -8%[0.501 µM] | -1 | 23% | ? | ? | -1
COc1ccccc1-c1cc(NC(=O)COc2ccc(C)c(C)c2)n(-c2ccccc2)n1 | 7%[59 µM] | . | 19%[57 µM] | 6% | -15% | .
Nc1nc(=S)c2n[nH]nc2[nH]1 | . | . | 46% | . | 18µM* | .
Cc1ccc(CNC(=O)CCCn2c(=O)c3ccccc3n(CC(=O)C(C)(C)C)c2=O)cc1 | -1%[59 µM] | . | 5% | 0% | -15% | .
Cc1ccc(S(=O)(=O)NCC(=O)OCC(=O)c2cc(C)n(-c3ccccc3)c2C)cc1 | ? | -27 | -18% | ? | -23% | -9
CCOCCCn1c(=S)[nH]c2cc(C(=O)NCCCN(CC)CC)ccc2c1=O | 8.9µM* | 2 | 27% | -14% | -18% | -3
Cc1cc(C)cc(OC(=O)c2snnc2C)c1 | -46%[59 µM] | . | 79% | 36% | 62% | .
COC/C=C/C1=CC2=CC(=O)C(C)(OC(=O)c3cnc4ccccc4n3)C(=O)C2=CN1C1CCCCC1 (stereo not given) | 40µM* | . | . | ? | . | .
O=C(NNc1ccc([N+](=O)[O-])cc1[N+](=O)[O-])c1ccco1 | 40µM* | -28 | ? | 40µM* | ? | ?

Screening data deposited in PubChem by National Center for Advancing Translational Sciences (NCATS).
